Measured values as given in PubChem BioAssay AID624125 (The Scripps Research Institute Molecular Screening Center, 2012).
Out of some 360,000 compounds screened, about 2,600 (0.72%) were called active.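 How the source made its calls: active means inhibition above its plate's cutoff, the mean inhibition of sample wells plus 3 SD (cut at about 27% in these data); inactive means the rest.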 The entries come from a sample that favours actives as a whole.

The molecules below were run against Muscarinic acetylcholine receptor M4 (Homo sapiens) (UniProt P08173) (assay: human M4 muscarinic receptor antagonists, primary screen, CHO cells, Fluo-8 calcium fluorescence (AID 624125;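 further: 0% = acetylcholine EC80 with DMSO and 100% = DMSO without agonist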)). Conditions: CHO-hM4 cells, ACh EC80, Fluo-8 calcium fluorescence; at 3 µM; stronger effect = higher value.
Chain of Muscarinic acetylcholine receptor M4 (Homo sapiens) (P08173 whole entry, looked up): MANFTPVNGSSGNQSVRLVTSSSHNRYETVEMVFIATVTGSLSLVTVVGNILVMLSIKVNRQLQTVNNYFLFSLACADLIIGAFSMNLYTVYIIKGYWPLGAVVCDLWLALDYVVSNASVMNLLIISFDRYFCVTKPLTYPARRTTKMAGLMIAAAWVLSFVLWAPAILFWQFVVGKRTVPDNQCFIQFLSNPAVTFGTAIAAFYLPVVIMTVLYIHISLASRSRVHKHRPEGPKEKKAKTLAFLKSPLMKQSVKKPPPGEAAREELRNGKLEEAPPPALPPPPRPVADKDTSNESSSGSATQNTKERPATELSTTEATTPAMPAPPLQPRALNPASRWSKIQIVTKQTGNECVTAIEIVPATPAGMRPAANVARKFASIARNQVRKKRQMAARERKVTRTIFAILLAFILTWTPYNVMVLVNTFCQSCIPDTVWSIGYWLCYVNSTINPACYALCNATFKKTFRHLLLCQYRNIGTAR

SMILES	inhibition
CC1=NN(c2cccc(Cl)c2)C(=O)C12CC(C)=C(C)CS2 (stereo not drawn)	-0.34% (inactive)
COc1cc(NC(=O)COC(=O)CSc2ccc3ccccc3c2)c(C)cc1[N+](=O)[O-]	-8.64% (inactive)
O=C(NCC(c1cccs1)N1CCOCC1)c1cc(Cl)ccc1[N+](=O)[O-] (stereo not drawn)	-29.6% (inactive)
CCCN1C(=O)C(NC(C)=O)c2cc(OC)ccc21 (stereo not drawn)	13.9% (inactive)
COc1ccc(C(=O)OCC(=O)NCCCc2ccccc2)cc1OC	2.28% (inactive)
O=C(CSCc1ccc([N+](=O)[O-])cc1)Nc1cccc(C(=O)Nc2ccccc2C(=O)O)c1	7.83% (inactive)
Cc1ccc(NC(=O)COC(=O)C2C3CC4OC(=O)C2C4C3)cc1Cl (stereo not drawn)	15.9% (inactive)
O=c1[nH]c2ccccc2n1C1CCN(CCOc2ccccc2)CC1	-13.4% (inactive)
Cc1ccc(C(=O)N(CN2CCCC2=O)c2ccc(F)cc2)cc1	6.56% (inactive)
C=CCC1(CC=C)CCCN1C(=O)c1cc(COc2ccc(-n3cncn3)cc2)on1	28.6% (active)
O=C1CC[C@@H](C(=O)N2CSC[C@@H]2C(=O)Nc2ccc(C(F)(F)F)cc2)N1	-9.06% (inactive)
CCOC(=O)CSc1nnc(NC(=O)C2CC(=O)N(c3ccc(F)cc3)C2)s1 (stereo not drawn)	5.76% (inactive)
Fc1ccccc1CNC(=S)Nc1ccc(Cl)cc1	4.18% (inactive)
CCCOc1ccc(F)cc1-c1cc(C(=O)Nc2ccc(F)c(Cl)c2)[nH]n1	28% (active)
CCC(C(=O)Nc1ccc(C(C)C)cc1)c1ccccc1 (stereo not drawn)	23.7% (inactive)
O=C(CC(NC(=O)c1ccccc1)c1ccccc1)Nc1ccc(F)c(F)c1 (stereo not drawn)	-4.69% (inactive)
CC(C)Cc1cc(C(=O)NCCc2ccccc2)no1	101% (active)
O=C1C(=O)N(CCCO)C(c2ccccc2)/C1=C(\O)c1ccc(Br)cc1 (stereo not drawn)	3.51% (inactive)
CCOC(=O)N1CCN(C(=O)c2cn(C)c3ccc(S(=O)(=O)N(CC)CC)cc3c2=O)CC1	-13.5% (inactive)
O=C1CSC(c2ccc(Cl)cc2)N1 (stereo not drawn)	27.7% (active)
COc1ccc(S(=O)(=O)N2CCCC(C(=O)N3CCN(C)CC3)C2)cc1C (stereo not drawn)	-3.22% (inactive)
CCOC(=O)C1C(C)C(C(C)(C)C)N(S(=O)(=O)c2ccc(C)cc2)C1c1ccccc1 (stereo not drawn)	37.7% (active)
CC1CCCCC1NC(=O)CN1CCC(O)(c2ccc3c(c2)OCO3)CC1 (stereo not drawn)	-5.57% (inactive)
c1ccc2c(c1)OC1OC2Oc2ccccc21	-7.83% (inactive)

SMILES	inhibition
Cc1cccc(NS(=O)(=O)c2ccc(C)c(C(=O)NCc3cccnc3)c2)c1	-6.05% (inactive)
CCCCc1nc2ccc(F)cc2cc1C	-4.37% (inactive)
Cc1onc(-c2ccccc2)c1-c1nnc(COC(=O)c2ccc(N(C)C)cc2)o1	62.4% (active)
COC(=O)c1cc(N2CCNCC2)nc2ccccc12	6.45% (inactive)
Cc1ccc(S(=O)(=O)N2CCOCC2)cc1C(=O)NC(=S)N(Cc1ccccc1)C(C)C	0.9% (inactive)
COc1cc(-c2noc(C3CCCN(S(=O)(=O)c4cccc(Cl)c4)C3)n2)cc(OC)c1OC (stereo not drawn)	30.5% (active)
CN(CCc1ccccc1)c1ccc([N+](=O)[O-])cn1	10.7% (inactive)
CC(C)=CCCC1(C)C=Cc2c(ccc3c2[nH]c2cc(O)c(C)cc23)O1 (stereo not drawn)	-7.94% (inactive)
CCCCCCC(O)(CCN1CCCCC1)c1ccccc1 (stereo not drawn)	88.2% (active)
C=C(C)c1cccc(C(C)(C)NC(=O)NC2CCCC2)c1	4.8% (inactive)
Cc1ccc(C)c(N2CCN(C(=O)CCc3nc(-c4cccc(C(F)(F)F)c4)no3)CC2)c1	-9.53% (inactive)
C=C(C)c1cccc(C(C)(C)NC(=O)NCCN(CC)CC)c1	61.6% (active)
CCNC(=S)N(CCN(CC)CC)Cc1cc2cc3c(cc2[nH]c1=O)OCO3	1.79% (inactive)
COc1ccccc1C(CNC(=O)c1ccc(C)c(S(=O)(=O)N2CCCCC2)c1)N(C)C (stereo not drawn)	51.6% (active)
Cc1cc(=O)[nH]c(N/N=C/c2ccc3c(c2)OCCO3)n1	29.5% (active)
CCOC(=O)N1CCN(C(=O)c2cn(C)c3ccc(S(=O)(=O)N4CCCC4)cc3c2=O)CC1	58.7% (active)
Cc1ccc(CN2CCN(Cc3ccc(OCCO)cc3)CC2CCO)o1 (stereo not drawn)	2.78% (inactive)
Cc1nc2ccc(C(=O)N(C)CC3CCCN(CCc4ccc(Cl)cc4)C3)cc2[nH]1 (stereo not drawn)	19.4% (inactive)
O=C(NNC(=O)C1C2CCC(C2)C1C(=O)O)c1ccc(Cl)cc1 (stereo not drawn)	2.59% (inactive)
CCN(CC(=O)NCc1cccs1)S(=O)(=O)c1ccc(NC(C)=O)cc1	16.2% (inactive)
CCCOc1ccc(F)cc1-c1cc(C(=O)Nc2ccc(F)cc2)[nH]n1	-2.62% (inactive)
Cc1cc(OCCN2CCCC2)ccc1C(C)C	-0.72% (inactive)
CC1CCc2c(sc3c2C2=NS(=O)(=O)CCN2C=N3)C1 (stereo not drawn)	-3.55% (inactive)
Cc1nn(CC(=O)NCC2CCCO2)c(=O)c2cc3ccccc3n12 (stereo not drawn)	-2.94% (inactive)

SMILES	inhibition
CCc1cc(C(c2ccccc2OC)N2CCOCC2)c(NC(=O)c2ccccc2)s1 (stereo not drawn)	-6.12% (inactive)
O=C(Cc1ccc(Cl)cc1)NC(=S)Nc1ccccc1O	59% (active)
O=C(/C=C/c1ccc(Cl)cc1)Nc1ccc(S(=O)(=O)Nc2ncccn2)cc1	0.88% (inactive)
Clc1ccc(-c2nnc(-c3ccccc3)nc2N2CCSCC2)cc1	-4.43% (inactive)
Cc1cc(-c2nnc(SCC(=O)Nc3ccc(F)cc3)n2N)n[nH]1	8.94% (inactive)
CCCCSc1nc2c(c(=O)n1CC)SC(C)C2 (stereo not drawn)	-22.6% (inactive)
CCOC(=O)c1cc(-c2ccccc2C)n(Cc2cc(C)no2)n1	4.03% (inactive)
O=C(c1ccccn1)c1ncc(C(F)(F)F)cc1Cl	9.21% (inactive)
O=C(Nc1ccccc1)c1nnsc1S(=O)(=O)c1ccc(Cl)cc1	70.3% (active)
COc1ccccc1C(=O)NCCn1cc(SCC(=O)NCc2ccco2)c2ccccc21	6.25% (inactive)
CCOC(=O)c1ccccc1NC(=O)COC(=O)CCC(=O)N1CCOCC1	2.73% (inactive)
Cc1ccc(C)c(S(=O)(=O)Nc2cccc(-n3cnnn3)c2)c1	4.01% (inactive)
CCOC(=O)CCCCCC(=O)Nc1ccc2c(c1)CC(=O)N([C@@H](C)CO)C[C@H](C)[C@@H](CN(C)Cc1ccccc1)O2	-3.74% (inactive)
Cc1ccc2cc(C#N)c(NCCNC(=S)NCCCN3CCOCC3)nc2c1	-4.3% (inactive)
Cc1cc2cc(CNC(=O)c3ccc(S(=O)(=O)N4CCOCC4)cc3)ccc2[nH]1	28.9% (active)
CCc1nc2c(OCCOc3ccc(F)cc3)cccn2c1N(C)C(=O)c1ccccc1F	1.61% (inactive)
CC(Sc1nncn1C)C(=O)Nc1cc(C(F)(F)F)ccc1N1CCOCC1 (stereo not drawn)	-5.32% (inactive)
COc1ccc(NC(=O)C[C@H]2C(=O)N(CCc3ccccc3)C[C@@H]2C)cc1	-7.17% (inactive)
O=[N+]([O-])c1cc(S(=O)(=O)CCCN2CCOCC2)ccc1F	-17.3% (inactive)
COc1ccc(C(CCN(Cc2ccc(OC)c(OC)c2)C(=O)CCl)c2ccccc2)cc1 (stereo not drawn)	-0.52% (inactive)
CCOCCCNC(=O)C(NC(=O)c1ccc(=O)[nH]c1)c1ccc(C)cc1 (stereo not drawn)	-5.59% (inactive)
CCc1ccccc1NC(=O)CN(C)C(=O)COc1ccc(C)nc1[N+](=O)[O-]	-2.74% (inactive)
CN(C(=O)CN1C(=O)/C(=C/c2ccc(Cl)cc2)SC1=S)C1CCS(=O)(=O)C1 (stereo not drawn)	-3.95% (inactive)
CCc1ccc(CN(C)C(C)C(=O)Nc2ccc(S(=O)(=O)N3CCCC3)cc2)cc1 (stereo not drawn)	26.6% (active)

SMILES	inhibition
O=C(O)CC12CC3CC(C1)CC(n1ncc(NCc4ccc(F)cc4)c(Cl)c1=O)(C3)C2	4.05% (inactive)
CCC(C)NCCOCCOc1ccc(Br)cc1C (stereo not drawn)	6.84% (inactive)
Cc1ccc(S(=O)(=O)N2CCN(C(=O)COC(=O)CNC(=O)c3ccc(C(C)(C)C)cc3)CC2)c(C)c1	1.62% (inactive)
COc1ccccc1CSc1ncc(-c2ccc([N+](=O)[O-])cc2)[nH]1	-1.68% (inactive)
CCN(CC(=O)Nc1ccc(OC)cc1)C(=O)c1ccc(=O)n(Cc2ccccc2)n1	6.9% (inactive)
O=C(CC1Oc2ccccc2NC1=O)NCCCN1CCN(Cc2ccccc2)CC1 (stereo not drawn)	-1.94% (inactive)
CCn1c(CNC(=O)c2cc(OC)c(OC)c(OC)c2)cc2cc(C)ccc21	28.2% (active)
CCOc1cc(-c2noc(CCCC(=O)NC3CCCCC3)n2)ccc1OC	-15.3% (inactive)
CCC(=O)Nc1cc(C(F)(F)F)ccc1N1CCCC1	3.82% (inactive)
COc1ccccc1CNC(=O)c1ccc(Cl)c(S(=O)(=O)N2CCCC2)c1	-5.41% (inactive)
COc1cccc(/C=C/C(=O)OCC(=O)N2CCCc3ccccc32)c1	-7.08% (inactive)
CCc1nc2c(OCc3ccc(C(F)(F)F)cc3)cccn2c1N(C)C(=O)CC(C)C	3.96% (inactive)
COc1cccc2c1OCC(CN1CCN(C3CCCCC3)C(CCO)C1)=C2 (stereo not drawn)	26.6% (active)
Cn1nccc1C(=O)NC1CCCc2c1cnn2-c1ccc(F)cc1F (stereo not drawn)	4.7% (inactive)
CCC1CCC/C1=N\NC(=O)c1ccc(Cl)cc1 (stereo not drawn)	6.05% (inactive)
Cc1ccc(S(=O)(=O)/N=C2\C=C(NS(=O)(=O)c3ccc(C)cc3)C(=O)c3ccccc32)cc1	4.16% (inactive)
O=C(NCc1ccc2c(c1)OCO2)C1CCCN(S(=O)(=O)c2cccs2)C1 (stereo not drawn)	-10.7% (inactive)
CN(C)CCCNC(=O)c1cc(C(=O)Cc2ccc(Cl)cc2)c[nH]1	-5.01% (inactive)
COc1ccc(C)cc1NC(=O)C(OC(=O)c1cccc(S(=O)(=O)N(C)c2ccccc2)c1)c1ccccc1 (stereo not drawn)	5.12% (inactive)
COc1ccc(OCCCCN2CCC(C)CC2)cc1	9.1% (inactive)
O=C(CN1CCN(Cc2ccccc2)CC1)Nc1ccc(F)c(F)c1	13% (inactive)
